Measurements taken from PubChem BioAssay (NCATS).
Inconclusive results are not listed. A call without a number means that no potency is given here. Activity calls are given as the source filed them. Calls come from the whole dose curve; as a rule, active = well fitted inhibition curve with a large enough effect; inconclusive = small, poorly fitted or top-dose-only effect; inactive = flat fitted curve, though single readings scatter.

Columns and labels:
Test in all cases: qHTS profiling for inhibitors of Plasmodium falciparum proliferation (AID 504749); note: nearly all actives have a fitted effect of over 60% in size
Settings in all cases: P. falciparum in erythrocytes, SYBR Green DNA, 72 h; series mostly up to 28.7 µM
FAB9 = system: FAB9
Summary of the method: (§1)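 P. falciparum-infected erythrocytes (0.3% parasitemia, 2.5% hematocrit final) were exposed to compounds for 72 h at 37 C in 5% CO2, then lysed with SYBR Green buffer overnight at room temperature; parasite DNA fluorescence was normalized to artemisinin and DMSO controls.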

GB4 = system: GB4
Summary of the method: as §1

HB3 = system: HB3
Summary of the method: as §1

JCK = system: JCK
Summary of the method: as §1

N140 = system: N140
Summary of the method: as §1

P94_40 = system: P94_40
Summary of the method: as §1

PAD = system: PAD
Summary of the method: as §1

PC15 = system: PC15
Summary of the method: as §1

ICS = system: ICS
Summary of the method: as §1

P93_24 = system: P93_24
Summary of the method: as §1
Potency is the fitted concentration of half-maximal effect.

Row | Structure (SMILES) | Potency (FAB9) | Potency (GB4) | Potency (HB3) | Potency (JCK) | Potency (N140) | Potency (P94_40) | Potency (PAD) | Potency (PC15) | Potency (ICS) | Potency (P93_24)
1 | COc1ccc(CCN(C)CCCN2CCc3cc(OC)c(OC)cc3CC2=O)cc1OC | inactive | inactive | inactive | inactive | inactive | inactive | inactive | inactive | – | –
2 | CC(C)(Cc1c[nH]c2ccccc12)NCC(O)COc1ccccc1C#N (stereo not drawn) | inactive | 9.53 µM (active) | – | inactive | – | 11.2 µM (active) | – | – | 11.2 µM (active) | –
3 | CC(C)(C)NC[C@H](O)COc1cccc2c1CCCC2=O | inactive | – | inactive | inactive | inactive | inactive | inactive | inactive | inactive | inactive
4 | CN1CCN(CCC(=O)N2c3ccccc3Sc3ccc(C(F)(F)F)cc32)CC1 | inactive | – | inactive | inactive | – | inactive | – | – | 7.08 µM (active) | –
5 | CC(=O)O[C@H]1C[C@@H]2CC[C@@H]3[C@H](CC[C@@]4(C)[C@H]3C[C@H]([N+]3(C)CCCCC3)[C@@H]4OC(C)=O)[C@@]2(C)C[C@@H]1N1CCCCC1 | inactive | – | – | inactive | inactive | – | inactive | inactive | – | –
6 | CN1CCN(c2cc3c(cc2F)c(=O)c(C(=O)O)cn3-c2ccc(F)cc2)CC1 | inactive | – | inactive | inactive | – | – | inactive | inactive | – | –
7 | CC(C)(C)NC[C@H](O)COc1nsnc1N1CCOCC1 | – | 7.57 µM (active) | 3.55 µM (active) | – | 3.98 µM (active) | 3.16 µM (active) | 6.31 µM (active) | 2.24 µM (active) | 1.26 µM (active) | 3.55 µM (active)
8 | NC(N)=NN=C(/C=C/c1ccc([N+](=O)[O-])o1)/C=C/c1ccc([N+](=O)[O-])o1 | – | – | 2.24 µM (active) | – | 10 µM (active) | – | 10 µM (active) | – | 2 µM (active) | 12.6 µM (active)
9 | CN(C)CCOC(c1ccc(Cl)cc1)c1ccccn1 (stereo not drawn) | inactive | – | inactive | – | – | – | inactive | – | – | –
10 | CCN(CC)CCOc1ccc2c(c1)C(=O)c1cc(OCCN(CC)CC)ccc1-2 | – | 12 µM (active) | 11.2 µM (active) | – | – | – | – | – | – | 11.2 µM (active)
11 | NC1CCN(c2nc3c(cc2F)c(=O)c(C(=O)O)cn3-c2ccc(F)cc2F)C1 (stereo not drawn) | inactive | – | – | inactive | – | – | inactive | inactive | – | –
12 | CC(C)[N+](C)(C)CC(O)COc1cccc2ccccc12 (stereo not drawn) | 7.94 µM (active) | – | – | inactive | inactive | – | inactive | inactive | – | –
13 | CCCCCN=C(N)N/N=C/c1c[nH]c2ccc(OC)cc12 | – | 5.36 µM (active) | 3.16 µM (active) | – | 4.47 µM (active) | 2.82 µM (active) | 6.31 µM (active) | 5.62 µM (active) | 1.26 µM (active) | 3.16 µM (active)
14 | CCCCc1cc2ccccc2c(OCCN(C)C)n1 | inactive | – | inactive | inactive | inactive | inactive | inactive | inactive | – | inactive
15 | NCCNc1cccc2ccccc12 | inactive | – | inactive | inactive | inactive | inactive | inactive | inactive | – | –
16 | CN1CCc2cccc3c2[C@H]1Cc1ccc(O)c(O)c1-3 | – | 7.57 µM (active) | 11.2 µM (active) | – | 10 µM (active) | 3.98 µM (active) | 11.2 µM (active) | 8.91 µM (active) | 2.82 µM (active) | 7.94 µM (active)
17 | CC(C)=CCOc1ccc(/C=C/C(=O)c2ccc(OCC=C(C)C)cc2OCC(=O)O)cc1 | inactive | – | inactive | inactive | inactive | inactive | inactive | inactive | – | inactive
18 | CN1CCC(OC(c2ccccc2)c2ccccc2)CC1 | inactive | – | inactive | inactive | – | – | inactive | – | – | –
19 | CCCN(CCc1cccs1)[C@H]1CCc2c(O)cccc2C1 | – | 1.69 µM (active) | 10 µM (active) | – | 3.16 µM (active) | 4.47 µM (active) | 3.16 µM (active) | 6.31 µM (active) | 0.794 µM (active) | 6.31 µM (active)
20 | CCN(CC)CCNc1ccc(CO)c2sc3ccccc3c(=O)c12 | – | 1.2 µM (active) | 8.91 µM (active) | 11.2 µM (active) | 0.708 µM (active) | 1.58 µM (active) | 1 µM (active) | 3.16 µM (active) | 2 µM (active) | 0.891 µM (active)
21 | CCN(CC)CCOc1ccccc1C(=O)CCc1ccccc1 | inactive | – | inactive | inactive | – | – | inactive | – | – | –
22 | CN(C)C(=O)Nc1ccc(Cl)c(Cl)c1 | inactive | – | – | inactive | – | inactive | – | – | – | –

Row | Structure (SMILES) | Potency (FAB9) | Potency (GB4) | Potency (HB3) | Potency (JCK) | Potency (N140) | Potency (P94_40) | Potency (PAD) | Potency (PC15) | Potency (ICS) | Potency (P93_24)
23 | CC(=O)O[C@]1(C(C)=O)CC[C@H]2[C@@H]3C=C(Cl)C4=CC(=O)CC[C@]4(C)[C@H]3CC[C@@]21C | inactive | – | – | inactive | – | 11.2 µM (active) | – | – | 10 µM (active) | 11.2 µM (active)
24 | C[N+]1(C)CCC(=C(c2ccccc2)c2ccccc2)CC1 | – | – | – | inactive | inactive | inactive | inactive | – | – | inactive
25 | CN1CCN(C2=Nc3cc(F)ccc3Cc3ccccc32)CC1 | inactive | – | inactive | inactive | – | – | – | inactive | – | –
26 | CC(C)NCC(O)c1ccc2ccccc2c1 (stereo not drawn) | – | 6.75 µM (active) | 12.6 µM (active) | – | 4.47 µM (active) | 5.01 µM (active) | 3.98 µM (active) | 7.94 µM (active) | 2 µM (active) | 8.91 µM (active)
27 | O=C(O)CCc1nc2ccccc2[nH]1 | – | – | 0.0089 µM (active) | – | – | – | – | inactive | inactive | –
28 | CCN(CC)CCOC(=O)C1(c2ccccc2)CCCC1 | inactive | – | inactive | – | inactive | inactive | inactive | – | – | –
29 | COc1ccc(C(Cl)=C(c2ccc(OC)cc2)c2ccc(OC)cc2)cc1 | – | inactive | – | – | 15.8 µM (active) | 11.2 µM (active) | – | inactive | – | –
30 | COC(=O)C(c1ccccc1Cl)N1CCc2sccc2C1 (stereo not drawn) | inactive | – | – | inactive | – | – | – | inactive | – | –
31 | Cc1ccc2c(Br)cc(Br)c(O)c2n1 | – | – | – | 10 µM (active) | 10 µM (active) | – | – | inactive | 11.2 µM (active) | –
32 | O=C(c1ccc(F)cc1)C1CCN(CCn2c(=S)[nH]c3ccccc3c2=O)CC1 | – | 12 µM (active) | 11.2 µM (active) | 11.2 µM (active) | 5.01 µM (active) | 3.16 µM (active) | 8.91 µM (active) | – | 5.01 µM (active) | 3.98 µM (active)
33 | CC(C)(C)CC(C)(C)c1ccc(O)c(-n2nc3ccccc3n2)c1 | – | 16.9 µM (active) | 11.2 µM (active) | inactive | – | – | – | – | 5.01 µM (active) | 10 µM (active)
34 | N/C(=N\N=C\c1ccc(Cl)cc1)N/N=C/c1ccc(Cl)cc1 | – | – | – | – | – | – | – | – | 2.24 µM (active) | –
35 | CCCCCCCCCCCCOCCOCCOCCOCCOCCOCCOCCOCCOCCO | inactive | – | – | inactive | – | – | – | – | – | –
36 | O=C(Nc1cccc(C2=NCCN2)c1)Nc1cccc(C2=NCCN2)c1 | – | 3.79 µM (active) | 10 µM (active) | 5.01 µM (active) | 4.47 µM (active) | 1.12 µM (active) | 3.16 µM (active) | 3.98 µM (active) | 2.24 µM (active) | 1.78 µM (active)
37 | CC[N+](C)(CC)CCOC(=O)C(O)(c1ccccc1)C1CCCCC1 (stereo not drawn) | inactive | – | – | inactive | inactive | inactive | inactive | inactive | – | –
38 | O=C(Oc1cccc2cccnc12)c1ccccc1 | inactive | – | inactive | inactive | inactive | inactive | inactive | inactive | – | inactive
39 | COc1cc(O)c(C(=O)c2ccccc2)cc1S(=O)(=O)O | inactive | – | – | inactive | – | – | – | – | 3.55 µM (active) | –
40 | Cc1ccc(-c2ncc(Cl)cc2-c2ccc(S(C)(=O)=O)cc2)cn1 | inactive | – | – | – | – | 11.2 µM (active) | – | – | – | –
41 | CC1CCc2c(N3CCC(O)CC3)c(F)cc3c(=O)c(C(=O)O)cn1c23 (stereo not drawn) | inactive | – | inactive | inactive | – | – | inactive | inactive | – | –
42 | Oc1ccc(Cl)cc1Cc1cc(Cl)ccc1O | inactive | – | inactive | – | 11.2 µM (active) | – | – | – | – | inactive
43 | Clc1cccc(C(c2ccc3nc[nH]c3c2)n2ccnc2)c1 (stereo not drawn) | – | 12 µM (active) | – | inactive | 10 µM (active) | – | – | 12.6 µM (active) | 5.62 µM (active) | 7.08 µM (active)
44 | CCOCCn1c(N2CCCN(C)CC2)nc2ccccc21 | inactive | – | inactive | inactive | inactive | inactive | – | – | – | inactive
